ADAM17 inh – ADAM17 inhibitors, primary screen, biochemical, QFRET; hit rate 0.83% among 370,000; inhibition, % at 6.95 µM; Disintegrin and metalloproteinase domain-containing protein 17 (Homo sapiens), P78536; recombinant ADAM17, EDANS/DABCYL FRET peptide cleavage;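 active means inhibition above the mean of compounds lying between control limits plus 3 SD, set per campaign, cut at about 8.5% in these data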;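 further: 0% = DMSO-only wells as the low control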
ADAM10 inh – human ADAM10 inhibitors, primary screen, biochemical, QFRET, HTS; Disintegrin and metalloproteinase domain-containing protein 10 (Homo sapiens), O14672; recombinant ADAM10, EDANS/DABCYL FRET peptide cleavage, 3 h; inhibition, % at 7 µM; hit rate 0.62% among 370,000; AID 720582, 2013;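 active means inhibition above a per-campaign cutoff equal to the mean of compounds falling between control-based bounds plus 3 SD, cut at about 20% in these data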;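 further: 0% = DMSO wells while the 100% control is not disclosed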
Target sequence (O14672 214-748 limits assumed): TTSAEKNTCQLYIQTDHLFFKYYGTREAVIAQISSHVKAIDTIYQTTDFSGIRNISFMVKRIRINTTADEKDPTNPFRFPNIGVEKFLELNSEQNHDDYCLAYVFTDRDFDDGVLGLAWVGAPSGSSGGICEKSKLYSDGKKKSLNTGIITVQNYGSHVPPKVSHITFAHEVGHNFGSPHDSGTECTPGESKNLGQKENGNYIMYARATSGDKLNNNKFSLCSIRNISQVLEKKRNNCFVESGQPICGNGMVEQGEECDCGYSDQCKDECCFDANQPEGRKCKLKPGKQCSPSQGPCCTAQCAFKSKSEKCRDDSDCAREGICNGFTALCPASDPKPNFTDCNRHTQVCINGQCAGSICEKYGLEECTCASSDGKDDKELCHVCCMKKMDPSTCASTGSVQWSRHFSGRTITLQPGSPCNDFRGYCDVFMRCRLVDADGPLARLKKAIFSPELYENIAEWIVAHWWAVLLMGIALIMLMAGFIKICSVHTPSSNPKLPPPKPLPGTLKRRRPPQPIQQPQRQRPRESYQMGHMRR
NR3A LBD binder – binders of NR3A ligand-binding domain, primary screen, biophysical, differential scanning fluorimetry, uHTS. Glutamate receptor ionotropic, NMDA 3A (GRIN3A) ligand-binding domain. NR3A LBD differential scanning fluorimetry, Tm shift; 0% = protein alone, 100% = glycine-bound protein. Tm shift relative to glycine control, % at 25 µM. hit rate 2.5% among 340,000. AID 1259313, 2017;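 active means melting temperature shift of at least 10% of the positive control shift, at one fixed dose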
FAS TE block – FAS thioesterase domain inhibitors, primary screen, biochemical, fluorescence intensity, uHTS | Fatty acid synthase (Homo sapiens), P49327 | hit rate 0.67% among 360,000 | AID 602261, 2012 | recombinant FAS-TE, OMFH fluorogenic substrate, fluorescence endpoint | inhibition, % at 15 µM;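 active means compounds whose normalised, plate-corrected inhibition of enzyme fluorescence in the single-dose primary screen is 50% or more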;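 further: 0% = DMSO with enzyme and 100% = substrate without enzyme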
sPLA2-III inh – human group III sPLA2 inhibitors, primary screen, biochemical, QFRET, BODIPY PC-A2 liposome substrate. Group 3 secretory phospholipase A2 (Homo sapiens), Q9NZ20. QFRET BODIPY PC-A2 liposome hydrolysis, fluorescence. inhibition, % at 12.2 µM. hit rate 0.56% among 370,000. AID 743126, 2013;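 active means inhibition above mean plus 3 SD of compounds lying within the high and low control bounds, cut at about 19% in these data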;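 further: 0% = median of test compound wells and 100% = no enzyme DMSO wells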
ADAM10 ctr – ADAM10 inhibitors, counter-screen for ADAM17 exosite inhibitor project, biochemical, FRET, human ADAM10; shares compounds with ADAM17 inh; recombinant ADAM10, EDANS/DABCYL FRET peptide cleavage, 3 h; inhibition, % at 6.95 µM; hit rate 47% among 2,900; AID 743256, 2014;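 active means mean inhibition over the triplicate runs exceeds the activity threshold set in the earlier primary screen, cut at about 20% in these data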;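 further: 0% = DMSO wells and 100% = marimastat wells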
ADAM17 confirm – ADAM17 inhibitors, hit retest, confirmation, biochemical, QFRET peptide cleavage. hit rate 65% among 2,900. AID 743257, 2014. shares compounds with ADAM17 inh. inhibition, % at 6.95 µM. recombinant ADAM17, EDANS/DABCYL QFRET peptide cleavage;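 active means mean inhibition across replicates above the hit cutoff set in the primary screen, cut at about 8.5% in these data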;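 further: 0% = DMSO wells and 100% = marimastat wells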
* = called active by the depositor; · = no result shown. Compounds with a hit are over-represented: about 4.3% of the library has one in this group of screens.

SMILES | ADAM17 inh | ADAM10 inh | NR3A LBD binder | FAS TE block | sPLA2-III inh | ADAM10 ctr | ADAM17 confirm
Cc1cc(C(=O)O)c(C)o1 | 1 | -3 | · | · | 4 | · | ·
COC(=O)[C@]12C[C@H](CC(=O)N3CCOCC3)C(=O)N(Cc3ccco3)C1=C[C@H](COCc1ccccc1)O[C@@H]2C | -1 | 1 | · | · | -1 | · | ·
Cc1ccc(C)c(N(CC(=O)Nc2ccccc2C(=O)NCc2ccco2)S(=O)(=O)c2ccccc2)c1 | 9.6* | 12 | 4 | 33 | -31 | 23* | 16*
C=CC[C@H]1c2ccccc2[C@H]2N3N=Cc4ccccc4[C@H]3[C@H](CCc3ccccc3)C(=O)N2N1C(=O)c1ccccc1 | 11* | 15 | · | · | 10 | 5 | 8
O=C(c1ccccc1)N1CC[C@H]2[C@H](CCCN2Cc2cc(F)cc(F)c2)C1 | 3 | 3 | · | · | -5 | · | ·
O=C1Nc2ccccc2-n2nnnc2C1N1CCN(c2ccc(C(F)(F)F)cc2[N+](=O)[O-])CC1 (configuration not stated) | 8.6* | 19 | · | · | -16 | 32* | 18*
Cc1ccc(C)c(-n2c(SCC(=O)Nc3nonc3C)nnc2-c2ccoc2C)c1 | -2 | -5 | 0 | 11 | -25 | · | ·
Cc1ccc(NC(=O)C(NC2CCCC2)c2ccccc2)cc1Cl (configuration not stated) | 0 | 3 | -4 | 19 | -4 | · | ·
COC(=O)[C@]12C[C@H](CC(=O)NCc3ccc(C)o3)C(=O)N(Cc3cccc4ccccc34)C1=C[C@H](C(C)C)O[C@@H]2C1CC1 | 11* | 19 | · | · | 0 | 9 | 8.9*
C[C@H](CO)N1C[C@H](C)[C@@H](CN(C)Cc2ccc3c(c2)OCO3)Oc2cc(Br)ccc2S1(=O)=O | 8.9* | 12 | · | 20 | -24 | 25* | 14*
COP(=O)(O)C(Cc1ccccc1)NC(=O)OCc1ccccc1 (configuration not stated) | -1 | 4 | · | · | 4 | · | ·
CSc1ccccc1NC(=O)Nc1cccc(Cl)c1 | 9.7* | 14 | 10* | 19 | -29 | 15 | 10*
O=S1(=O)CC2c3ccc(F)cc3CN2CN1CCc1ccccc1 (configuration not stated) | 3 | 0 | · | · | 3 | · | ·
C/C=C/C(=O)OCC(=O)Nc1nc2ccc(C)cc2s1 | 9.3* | 16 | -2 | -4 | -6 | -11 | -2
CCOc1cc(/C=N/NC(=O)c2ccc3c(c2)OCCO3)cc(Br)c1O | 23* | -6 | -3 | 2 | 7 | -19 | 1
Cc1ccc(C)c(C(=O)NC(C)CCc2ccccc2)c1 (configuration not stated) | 0 | -1 | -1 | -2 | -4 | · | ·
COc1ccc(CNC(=O)C[C@@H]2C[C@H]3c4cc(NC(=O)NC5CCCC5)ccc4O[C@H]3[C@H](CO)O2)cc1 | 9.1* | 6 | · | -3 | -6 | 0 | 3
Cc1nn(CCCC(=O)Nc2cc(Oc3ccccc3)cc([N+](=O)[O-])c2)c(C)c1[N+](=O)[O-] | 12* | 17 | 9 | 42 | -12 | 39* | 20*
CN(C(=O)COC(=O)CCc1nc2ccccc2c(=O)[nH]1)C1CCS(=O)(=O)C1 (configuration not stated) | 3 | 8 | 1 | -4 | -3 | · | ·
COc1ccc(-n2c(COc3ccc(Cl)cc3)nnc2SCC(=O)Nc2ccc(Oc3ccccc3)cc2)cc1 | -3 | -2 | · | · | -4 | · | ·
CS(=O)(=O)N(Cc1ccco1)CC(O)Cn1c2ccccc2c2ccccc21 (configuration not stated) | 9.9* | 9 | -16 | 11 | -61 | 4 | 5
CCN(Cc1cn(Cc2ccccc2)nn1)S(=O)(=O)c1ccc(F)cc1Br | -3 | -7 | · | · | 1 | · | ·
O=C(Nc1ccccc1)C1C2CCC3C(CCC21)C3(Cl)Cl (configuration not stated) | 8.8* | 13 | -1 | 3 | 1 | 13 | 9.6*
COc1ccc(NC(=O)Nc2ccc3c(c2)C(=O)N([C@H](C)CO)C[C@H](C)[C@@H](CN(C)C(=O)Nc2ccc(OC)cc2)O3)cc1 | -2 | -7 | -1 | -5 | -5 | · | ·
Cc1ccc(S(=O)(=O)N2C[C@H]3C(=O)C[C@@H](c4cccc(C)c4)N(S(=O)(=O)c4ccc(C)cc4)[C@H]3C[C@H]2c2ccccc2)cc1 | 8.9* | 4 | · | 27 | -6 | 10 | 7
SMILES | ADAM17 inh | ADAM10 inh | NR3A LBD binder | FAS TE block | sPLA2-III inh | ADAM10 ctr | ADAM17 confirm
O=C(C1=C[C@@H](C2CCCCC2)C[C@@H](OCc2ccc(CO)cc2)O1)N1CCN(Cc2ccc3c(c2)OCO3)CC1 | 10* | 18 | -5 | 26 | -33 | 27* | 18*
Cc1ccc(S(=O)(=O)N2CCCc3nc(-c4ccccc4)ccc32)cc1 | 1 | 4 | · | · | -3 | · | ·
CCOC(=O)c1ccc(-c2c(-c3ccccc3OC)oc3ccccc23)cc1F | -49 | -224 | 1 | 25 | -2 | · | ·
CC(NC(=O)COC(=O)C1(C)CC1(Cl)Cl)c1ccccc1 (configuration not stated) | 8.8* | 2 | 0 | -6 | -2 | 30* | 9.5*
COc1ccc(CCC(=O)OCC(=O)c2cccc(OC)c2)cc1 | -5 | -14 | -2 | -1 | 13 | · | ·
C[C@H]1[C@@H](OC(=O)N2CCN(c3ccccc3)CC2)CC[C@@]23CCCN2C(=O)CCC[C@@H]13 | -3 | -2 | · | · | 0 | · | ·
O=C(Nc1cccc(NC(=O)c2ccc([N+](=O)[O-])o2)c1)c1ccco1 | -2 | 0 | 1 | 2 | -1 | · | ·
CCc1cc(-c2n[nH]c(C)c2-c2ccccc2Cl)c(O)cc1OC | 8.7* | 17 | 13* | -16 | -14 | 32* | 16*
O=C(Cc1cccs1)Nc1nc(-c2ccc(F)c(F)c2)cs1 | 2 | 11 | -9 | 31 | -21 | · | ·
CC(=O)Nc1ccc(S(=O)(=O)NNC(=O)c2ccc([N+](=O)[O-])cc2)cc1 | -13 | 6 | 2 | 5 | 6 | · | ·
O=C(OC12CCCN(C1)/C(=C/c1ccncc1)C2)C1CCCCC1 (configuration not stated) | 2 | 1 | · | · | 1 | · | ·
CCn1c(SCC(=O)Nc2ccc(NC(=O)c3ccco3)cc2)nnc1-c1cccs1 | 8.8* | 9 | -21 | -5 | 3 | 10 | 4
Cc1cccc(N2CCN(c3ccc(N4C(=O)CCCC4=O)cc3[N+](=O)[O-])CC2)c1C | 14* | 2 | -5 | -7 | -2 | 10 | 8
